Measured values taken from PubChem BioAssay (Tox21).
Results filed as inconclusive are left out. The source made the active and inactive calls. The call rests on the fitted dose curve; in most records, active means well fitted cell-killing curve with a large enough effect in the repeat runs; inconclusive means weak or mixed curves, or effect the other way; inactive means flat fitted curve, though single readings scatter.

Assay: cAMP Responsive Elements (CRE) small molecule antagonists, cell-based qHTS assay: qHTS cell viability counter screen (AID 2060913); further: nearly all actives have a fitted effect of over 40% in size
Details: CRE-bla HEK293T viability, CellTiter-Glo luminescence, 5 h; series mostly up to 92.4 µM; viability change, negative = cytotoxic: at the top concentration
Procedure, shortened: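 Cytotoxicity counter screen multiplexed with the CRE-bla antagonist read: HEK293T cells in DMEM with dialyzed FBS and 25 mM HEPES were treated 3 hrs under 0.25 uM final NKH477, then viability measured by CellTiter-Glo luminescence.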
On the % scale 0 is the no-effect control and ±100 the full control effect; potency means the concentration at half of the fitted maximal effect.

| Compound | viability change, negative = cytotoxic | Potency |
| --- | --- | --- |
| C1=CCC(c2ccccc2)CC1 (stereo not given) | 7.92% (inactive) |  |
| CCCCC(CC)COCC1CO1 (stereo not given) | 2.53% (inactive) |  |
| CC(=O)Nc1ccc(OCC(O)CNC(C)C)cc1 (stereo not given) | -0.581% [at 42.5 µM] (inactive) |  |
| CN(C)CCN(Cc1ccc(Cl)cc1)c1ccccn1 | -0.282% [at 42.5 µM] (inactive) |  |
| CCOC(=O)O[C@H](C)OC(=O)c1ccc2c(c1)cc(C(=O)NC1CCN(C(C)C)CC1)n2Cc1cc(-c2ccc(Cl)s2)on1 |  | 57.1 µM (active) |
| C/C=C(C)/C=C/C=C(C)C |  | inactive |
| Cc1cn([C@@H]2O[C@H](CO)[C@@H](O)[C@@H]2F)c(=O)[nH]c1=O | -1.86% [at 42.5 µM] (inactive) |  |
| O=C(/C=C/c1ccccc1)OCc1ccccc1 |  | inactive |
| C=CC(=O)OCC1CC2CC1C1CCC(COC(=O)C=C)C21 (stereo not given) | 14.4% (inactive) |  |
| Cc1nc(-c2ccc3c(c2)CCN(CCC2CCC(NC(=O)/C=C/c4ccc(F)cc4)CC2)CC3)no1 (stereo not given) | 0.472% [at 42.5 µM] (inactive) |  |
| CC/C=C\CCCCCCCCCCOC(C)=O | 2.18% (inactive) |  |
| FC(F)(F)C(F)(F)C(F)(F)C(F)(F)C(F)(F)C(F)(F)CCI | 4.81% [at 42.5 µM] (inactive) |  |
| O=[N+]([O-])c1ccc(/C=N\O)o1 | 6.89% [at 42.5 µM] (inactive) |  |
| Nc1ccc(O)cc1 |  | inactive |
| CS(=O)(=O)c1ccc(Cl)cc1 |  | inactive |
| OC[C@H]1O[C@@](CO)(O[C@H]2O[C@H](CO)[C@@H](O)[C@H](O)[C@H]2O)[C@@H](O)[C@@H]1O |  | inactive |
| CCCCNc1ccc(C(=O)OCCN(CC)CC)cc1 | 0.65% [at 42.5 µM] (inactive) |  |
| CCCCCCC1CCC(=O)O1 (stereo not given) | 4.54% (inactive) |  |
| COC(=O)c1cc(Cl)ccc1NS(=O)(=O)C(F)(F)F | -1.51% [at 42.5 µM] (inactive) |  |
| Nc1ccc(C(=O)Oc2ccccc2)c(O)c1 | -4.47% [at 42.5 µM] (inactive) |  |

| Compound | viability change, negative = cytotoxic | Potency |
| --- | --- | --- |
| N#CCc1cccc(C(F)(F)F)c1 | 1.33% (inactive) |  |
| C=CCOCC(CC)(CO)COCC=C | 0.0609% (inactive) |  |
| COc1ccc(CCN2CCC(Nc3nc4ccccc4n3Cc3ccc(F)cc3)CC2)cc1 |  | 35.1 µM (active) |
| COc1ccc2nc(N)sc2c1 |  | inactive |
| CC(=O)c1cccc([N+](=O)[O-])c1 | 3.13% (inactive) |  |
| C[N+](C)(C)CC(O)CCl (stereo not given) | -4.51% (inactive) |  |
| COC(C)(C)CC(C)=O | -2.66% (inactive) |  |
| C=CCOCC(O)CO (stereo not given) | 2.87% (inactive) |  |
| CCCCCCCCCCCCCC(=O)OCC | -1.37% (inactive) |  |
| Cc1oc(-c2ccccc2)nc1CCC(=O)c1ccc(CC2SC(=O)NC2=O)cc1 (stereo not given) | 0.867% [at 42.5 µM] (inactive) |  |
| CC(C)(C)c1ccccc1 | 3.56% (inactive) |  |
| CC1=C(C(=O)OC(C)C)C(c2cccc([N+](=O)[O-])c2)C(C(=O)OC2CN(C(c3ccccc3)c3ccccc3)C2)=C(N)N1 (stereo not given) | -10.6% [at 42.5 µM] (inactive) |  |
| C=C1CC[C@H](O)CC1=C/C=C1\CCC[C@]2(C)[C@@H]([C@H](C)/C=C/[C@H](C)C(C)C)CC[C@@H]12 |  | inactive |
| CCCCC(CC)CNC(=O)CC(C)OC(=O)CCC(=O)O (stereo not given) | -0.653% [at 42.5 µM] (inactive) |  |
| CCN1CCCC(OC(=O)C(c2ccccc2)c2ccccc2)C1 (stereo not given) | 5.26% [at 42.5 µM] (inactive) |  |
| Cc1ccc(N(CCO)CCO)cc1 | 2.19% (inactive) |  |
| Cc1[nH]cnc1-c1ccc(Cl)cc1 | 0.591% [at 42.5 µM] (inactive) |  |
| COC(=O)CCc1ccc(OCC(O)CNC(C)C)cc1 (stereo not given) | 2.4% [at 42.5 µM] (inactive) |  |
| C=CC(=O)OCC(CO)(COC(=O)C=C)COC(=O)C=C |  | 28.5 µM (active) |
| OCC(O)c1ccccc1 (stereo not given) | -3.2% (inactive) |  |
